Six1-Eya2 blk: qHTS Assay for Inhibitors of the Six1/Eya2 Interaction | Homeobox protein SIX1 (Homo sapiens) + Protein phosphatase EYA2 (Homo sapiens), … | AlphaScreen GST-Six1/His-Eya2 binding, biochemical; hits give low values | activity change, % (concentration not given with the values) | hit rate 0.56% among 360,000 | AID 651725, 2012; in the data active = activity change below about -65%; inconclusive = mostly about -30% to -63%; note: % is set by controls: 0 for no effect and ±100 for the full control effect
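GST-Six1 + His-Eya2 (5X stock: 250/500 nM); Tris pH 8.0, 300 mM NaCl, 0.05% BSA, 0.02% Tween 20; GSH donor/Ni acceptor beads; 1 h 37 °C dark; AlphaScreen readout.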
JMJD2A Tudor: qHTS Assay for Inhibitors of JMJD2A-Tudor Domain; Lysine-specific demethylase 4A (Homo sapiens), O75164; AlphaScreen JMJD2A-Tudor / H3K4me3 peptide binding; Potency, µM (series often up to 114 µM), for inactives: at the top dose activity change, negative = inhibition, most hits filed as inhibitors; hit rate 4.4% among 390,000; note: potency is the fitted concentration of half-maximal effect; % is set by controls: 0 for no effect and ±100 for the full control effect; nearly all actives have a fitted effect of over 50% in size
BAZ2B inh: qHTS Assay for Inhibitors of BAZ2B; hit rate 4.4% among 360,000; Potency, µM (titrated, usually from 114 µM), for inactives: at the highest dose activity change, negative = inhibition, usual class: inhibitors; AlphaScreen BAZ2B-H3K14Ac peptide displacement; note: potency is the fitted concentration of half-maximal effect; % is set by controls: 0 for no effect and ±100 for the full control effect; nearly all actives have a fitted effect of over 60% in size
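Multi-concentration screen (max 110 uM) measuring displacement of acetylated histone H3 peptide from BAZ2B by AlphaScreen, using 50 nM protein, 50 nM peptide and 10 ug/mL streptavidin donor plus Ni-chelate acceptor beads.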
TDP1 inh: qHTS Assay for Inhibitors of Tyrosyl-DNA Phosphodiesterase (TDP1); Tyrosyl-DNA phosphodiesterase 1 (Homo sapiens), Q9NUW8; recombinant TDP1, AlphaScreen DNA substrate cleavage; Potency, µM (top dose mostly 130 µM), inactives show top-dose activity change, negative = inhibition, actives largely listed as inhibitors; hit rate 0.28% among 350,000; note: potency is the fitted concentration of half-maximal effect; % is set by controls: 0 for no effect and ±100 for the full control effect; nearly all actives have a fitted effect of over 40% in size
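AlphaScreen read-out: signal falls as enzyme removes the 3' tyrosine-FITC from a 5'-biotinylated DNA oligo (15 nM, 5 min, RT). Enzyme was E. coli-made recombinant Tdp1 at 1 nM, exposed to compound for 15 min beforehand; beads 10 ug/ml, 10 min.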
HP1b binding inh: HTS for Inhibitors of HP1-beta Chromodomain Interactions with Methylated Histone Tails | Chromobox protein homolog 1 (Homo sapiens), P83916 | AlphaScreen HP1-beta / biotin-H3K9me3 peptide binding | Potency, µM (highest dose often 114 µM), without a hit: at the top dose activity change, negative = inhibition, hits mostly inhibitors | hit rate 0.56% among 390,000 | AID 540317, 2011; note: potency is the fitted concentration of half-maximal effect; nearly all actives have a fitted effect of over 70% in size
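HP1-beta protein (50 nM final) preincubated 30 min at room temperature with biotinylated H3(1-18)K9me3 peptide (50 nM) in PBS pH 7.4, 0.01% Tween-20, then compound added for 30 min. AlphaScreen streptavidin donor/nickel chelate acceptor beads (10 ug/mL final), 30 min dark, luminescence read.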
CtBP-E1A blk: qHTS Assay for Inhibitors of the CtBP/E1A Interaction; AID 651724, 2012; activity change, % (concentration not given with the values); hit rate 0.49% among 340,000; CtBP / adenovirus E1A interaction (AlphaScreen); AlphaScreen GST-E1A/His-CtBP binding, 1536-well; hits give low values; in the data active = activity change below about -65%; inconclusive = mostly about -30% to -63%; note: % is set by controls: 0 for no effect and ±100 for the full control effect
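In 5 uL wells, 23 nL compound meets equimolar GST-E1A and His-CtBP (5X stock 125 nM each) for 2 h, 37 °C. Beads (5X, 50 ug/mL) then 1 h, 37 °C, dark.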
Numbers without * were called inactive; [ ] = dose if it differs, or a comment. Only some compounds are listed: those with a hit (about 5.3% of all), similar ones and a draw of the others. Unless noted, calls come from the whole dose curve; as a rule, active = well fitted inhibition curve with a large enough effect; inconclusive = small, poorly fitted or top-dose-only effect; inactive = no such curve, though single readings can be large or run the other way.

For COc1cccc(/C=N/NC(=O)Cn2cnc3c2c(=O)n(C)c(=O)n3C)c1 the results were Six1-Eya2 blk -15, JMJD2A Tudor 56µM*, BAZ2B inh 1%, TDP1 inh 7%, HP1b binding inh 1% and CtBP-E1A blk -3.
Screening CNc1cncc(-c2cccc(NS(C)(=O)=O)c2)n1 returned Six1-Eya2 blk inconclusive and CtBP-E1A blk -67*.
For CCCn1c(NCc2cccs2)nc2ccccc21 the results were Six1-Eya2 blk -1, JMJD2A Tudor -14%, TDP1 inh 0%, HP1b binding inh 45% and CtBP-E1A blk 4.
NC(=O)CC(NC(=O)Cc1ccc(Br)cc1)c1ccc(NCc2ccc(F)c(F)c2)c([N+](=O)[O-])c1 (stereo not drawn) was read as Six1-Eya2 blk -8, JMJD2A Tudor -11%, BAZ2B inh -8%, TDP1 inh 5%, HP1b binding inh 20% and CtBP-E1A blk -4.
Screening O=[N+]([O-])c1ccc(/C=N/Nc2ccnc3cc(Cl)ccc23)o1 returned Six1-Eya2 blk inconclusive, JMJD2A Tudor 40µM*, BAZ2B inh 28µM*, HP1b binding inh 32µM* and CtBP-E1A blk -24.
Screening O=C(/C(=C/O)N=Nc1ccccc1)c1ccco1 returned Six1-Eya2 blk -12, JMJD2A Tudor inconclusive, BAZ2B inh inconclusive, TDP1 inh 3%, HP1b binding inh inconclusive and CtBP-E1A blk -2.
`CCOCCCNC(=O)C1CCN(Cc2ccc(OCc3ccccc3)c(OC)c2)CC1` gave Six1-Eya2 blk 4, JMJD2A Tudor inconclusive, BAZ2B inh -11%, HP1b binding inh 10% and CtBP-E1A blk 7.
Cc1nn2c(=O)cc(COc3ccc(/C=C(\C#N)C(=O)Nc4ccc(F)cc4)cc3)nc2s1 was read as JMJD2A Tudor -7%, BAZ2B inh -24%, TDP1 inh -12% and HP1b binding inh 64%.
COc1ccc(C2C=C(c3ccc(Cl)cc3)Nc3nc(NC(C)=O)nn32)cc1 (stereo not drawn) was read as BAZ2B inh 32µM* and TDP1 inh 8%.
COc1ccc(OC)c(-n2c(-c3ccc(S(C)(=O)=O)cc3)cc(C=O)c2C)c1 was read as Six1-Eya2 blk 10, JMJD2A Tudor -21%, BAZ2B inh inconclusive, TDP1 inh 4%, HP1b binding inh 9% and CtBP-E1A blk 0.
Screening NS(=O)(=O)c1ccc(-c2ccc(C=O)o2)cc1 returned Six1-Eya2 blk 11, JMJD2A Tudor -8%[11.4 µM], BAZ2B inh -3%, TDP1 inh 2% and HP1b binding inh 51%.
For Fc1ccccc1-n1cn[nH]c1=S the results were Six1-Eya2 blk 1, JMJD2A Tudor 28µM*, BAZ2B inh -10% and HP1b binding inh 30%.
For O=C1CC(c2c(Cl)cccc2Cl)c2c(ccc3ccccc23)N1 (stereo not drawn) the results were JMJD2A Tudor inconclusive, BAZ2B inh 1%, TDP1 inh 0%[12.3 µM] and HP1b binding inh 8%.
For N#C/C(C(=O)c1ccccc1)=C1/SC=C(N)N1c1ccccc1 the results were BAZ2B inh 45µM* and TDP1 inh 7%.
For O=C(CCN1C(=O)/C(=C/c2cccs2)SC1=S)Nc1cccc(O)c1 the results were Six1-Eya2 blk inconclusive, JMJD2A Tudor inconclusive, BAZ2B inh -18%, TDP1 inh 11%, HP1b binding inh -38% and CtBP-E1A blk inconclusive.
For CC(C)(C)C(=O)OCOP(=O)(COCCn1cnc2c(N)ncnc21)OCOC(=O)C(C)(C)C the results were TDP1 inh 4%.
`Cc1ccnc(NC(=O)c2ccc([N+](=O)[O-])o2)c1` gave Six1-Eya2 blk 0, JMJD2A Tudor -22%, BAZ2B inh 56µM*, TDP1 inh -7%, HP1b binding inh 0% and CtBP-E1A blk -2.

Source: PubChem (National Center for Advancing Translational Sciences (NCATS))
